Rows were chosen to be rich in hits. Some 2.3% of all compounds tested hit in one or more screens of this group.
CHO-K1 Ca antag: M1 antagonist counterscreen hit in parental CHO-K1 cells. inhibition, % at 3 µM. AID 602250. ATP-induced calcium, Fluo-8 fluorescence. 360,000 compounds, 0.6% hits;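 active = inhibition above a per-plate cutoff, the plate's mean sample inhibition plus 3 SD, cut at about 24% in these data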
CHRM1 agonist: human M1 muscarinic receptor agonists, primary screen, Fluo-8 calcium fluorescence, CHO-K1 cells, HTS. Muscarinic acetylcholine receptor M1 (Homo sapiens), P11229. CHO-K1 hM1, agonist mode; 0% DMSO, 100% acetylcholine EC100. activation, % at 3 µM. 360,000 compounds, 0.33% hits;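 active = activation above the run's mean compound activation plus 3 SD, cut at about 16% in these data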;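 also: peak over basal fluorescence ratio within a 140 s kinetic read after compound addition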
Target sequence (P11229 whole entry, looked up): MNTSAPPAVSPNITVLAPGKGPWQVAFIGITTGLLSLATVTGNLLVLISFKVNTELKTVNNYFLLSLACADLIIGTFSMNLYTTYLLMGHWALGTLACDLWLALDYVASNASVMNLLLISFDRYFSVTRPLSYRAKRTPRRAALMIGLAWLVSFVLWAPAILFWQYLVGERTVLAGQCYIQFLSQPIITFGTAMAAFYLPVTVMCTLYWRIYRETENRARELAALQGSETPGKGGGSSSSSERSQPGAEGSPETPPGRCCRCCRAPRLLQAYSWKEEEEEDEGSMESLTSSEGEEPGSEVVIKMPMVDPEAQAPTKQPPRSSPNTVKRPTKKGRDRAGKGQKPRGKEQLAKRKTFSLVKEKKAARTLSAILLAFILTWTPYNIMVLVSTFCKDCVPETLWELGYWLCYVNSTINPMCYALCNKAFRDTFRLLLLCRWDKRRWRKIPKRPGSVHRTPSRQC
M1 ag parental: counter-screen for M1 agonists: effect in parental CHO-K1 cells. activation, % at 3 µM. 360,000 compounds, 0.48% hits. Fluo-8 calcium fluorescence; scaled to maximal ATP response, vehicle zero; in the data active = activation above about 15%;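 also: untransfected CHO-K1 host cells lacking M1 receptor as counterscreen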
M1 antag: human M1 muscarinic receptor antagonists, primary screen, CHO-K1 cells, Fluo-8 calcium fluorescence, 1536-well; CHO-K1 hM1, ACh EC80 antagonist; inhibition, % at 3 µM; 360,000 compounds, 1.3% hits;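 active = percent inhibition above its own plate's cutoff, namely the mean of that plate's compound wells plus 3 SD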;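 also: peak over basal fluorescence ratio during 140 s after agonist addition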
M1 PAM parental: nonselective calcium activators in parental CHO-K1 cells, primary screen, counter-screen for M1 PAM project, cell-based, Fluo-8 calcium fluorescence, full deck, 1536-well; ATP EC20; 0% at ATP EC20, 100% at ATP max; activation, % at 3 µM; 360,000 compounds, 0.02% hits; AID 602247, 2012;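 active = activation above the run cutoff, the mean activation of all test compounds plus 3 SD, cut at about 40% in these data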;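 also: peak over basal fluorescence ratio in a 140 s read after ATP addition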
CHRM1 PAM: human M1 muscarinic receptor positive allosteric modulators, primary screen, CHO-K1 cells, Fluo-8 calcium fluorescence, 1536-well | Muscarinic acetylcholine receptor M1 (Homo sapiens), P11229 | CHO-K1 hM1, ACh EC20; 0% = ACh EC20, 100% = maximal ACh | activation, % at 3 µM | 360,000 compounds, 0.088% hits | AID 588819, 2011; in the data active = activation above about 19%, passing the limit was not always enough
Large screens that a line does not name were inactive.

COc1ccc(NC(=O)N2CCC(C(=O)c3ccc(F)cc3)CC2)cc1	none
CCCn1c(=O)[nH]c(=O)c2c1nc(-c1ccc(OC)c(Br)c1)n2CCOC	none
CCCSc1ccc([C@H]2N[C@@](C)(C(=O)OC)[C@H]3C(=O)N(C)C(=O)[C@@H]23)cc1OC	none
O=C(c1nn(Cc2ccccc2)c(=O)c2ccccc12)N1CCN(C/C=C/c2ccccc2)CC1	M1 antag 94.9
CN1CCCN(C(c2ccccc2)c2ccc(Cl)cc2)CC1 (stereo unspecified)	M1 antag 99.7
Cc1c(C(=O)NCc2ccc3c(c2)OCO3)oc2ccc(S(=O)(=O)N3CCCC3)cc12	none
CN(CC(O)COC(c1ccccc1)c1ccccc1)C1CCCCC1 (stereo unspecified)	M1 antag 30
CC(C)Cn1c(N)c(C(=O)COC(=O)c2cccc(F)c2)c(=O)n(C)c1=O	none
CCOc1ccc2[nH]c(=O)c(CN(CC3COCCO3)C(=O)c3ccc(C)cc3)cc2c1 (stereo unspecified)	none
O=C(O)C1CCN(S(=O)(=O)c2ccc3[nH]ccc3c2)CC1	CHO-K1 Ca antag 26
CC(C)(CNC(=O)c1ccc(S(=O)(=O)Nc2ccc(Cl)cc2)cc1)N1CCOCC1	none
CCN(CC)C(CNC(=O)CSc1nnnn1-c1ccc(C)c(C)c1)c1ccco1 (stereo unspecified)	none
COc1ccc(C)cc1NC(=O)CNc1ccccc1CN(C)C1CCCCC1	M1 antag 50.8
COc1ccc(C(CC(=O)Nc2nccs2)n2cccc2)cc1 (stereo unspecified)	none
O=C1CN(S(=O)(=O)c2cc(C(F)(F)F)ccc2Cl)CCN1	CHRM1 PAM 30.1
CC(C)CCNC(=O)Cn1c(=O)oc2cc(S(=O)(=O)N3CCc4ccccc43)ccc21	M1 antag 31.3
CN(C)CC(O)COC(c1ccc(Cl)cc1)c1ccc(Cl)cc1 (stereo unspecified)	M1 antag 41
CCCNC(=O)C1(C)CCN(C(=O)c2ccc(F)c(Cl)c2)C1 (stereo unspecified)	none
O=C(Nc1ccc(Br)c2ccccc12)c1ccc2ccccc2c1O	M1 ag parental 18
O=C(Nc1cccc(N2C(=O)C3CCCCC3C2=O)c1)c1ccccc1 (stereo unspecified)	none
CC(C)(C)OC(=O)NCCCCCc1cn([C@@H](CO)C(=O)NCCCCCCCCCCC(=O)N2CCN(C(=O)OC(C)(C)C)CC2)nn1	M1 ag parental 18, M1 antag 74
CCCCn1c(N)c(N(CC(C)C)C(=O)Cc2ccc(S(=O)(=O)N3CCOCC3)s2)c(=O)[nH]c1=O	CHRM1 agonist 17
COc1ccc(C2CC(=O)C=C(O)C2)cc1 (stereo unspecified)	none
O=[N+]([O-])c1ccc(CN2CCCCCC2)cc1	none
CC1CCCN(CC(=O)Nc2ccc(S(=O)(=O)N3CCCC3)cc2)C1 (stereo unspecified)	M1 antag 67
Clc1ccc(C(c2ccccc2)N2CCN(c3ccccn3)CC2)cc1 (stereo unspecified)	none
COc1ccc(Cl)cc1-c1cc(C(=O)NCc2ccccc2)[nH]n1	none
Cc1ccc(C(=O)/C=C/NCc2ccc(F)cc2)cc1	CHO-K1 Ca antag 25.0
CCOC(=O)c1c(C)[nH]c(C(=O)COC(=O)C2CC2)c1C	M1 antag 31
Cc1ccc(OC(C)C(=O)Nc2ccc(S(=O)(=O)N3CCOCC3)cc2)cc1 (stereo unspecified)	CHRM1 agonist 22.0
O=C(NCCCN1CCc2ccccc2C1)Nc1ccc(Br)cc1	M1 antag 43.6
Cc1ccc(S(=O)(=O)N2CCC(C(=O)NCCc3ccccn3)CC2)cc1	none
O=C(NC(=S)NC1CCCCC1)c1ccc(F)cc1	none
Cc1ccccc1CN1CCN(C(=O)c2ccc(F)cc2)CC1	none
COc1ccc2oc(C(=O)OCC(=O)NC3(C#N)CCCC3)c(C)c2c1	none
O=[N+]([O-])c1cccnc1N1CCC(c2cc(-c3cccc(C(F)(F)F)c3)n[nH]2)CC1	M1 antag 22.3
COc1ccc(CCN2CCCn3c2nc2c3c(=O)n(C)c(=O)n2C)cc1OC	none
Cc1ccc(NC(=O)N2CCCC2C(=O)Nc2c(C)cc(C)cc2C)cc1 (stereo unspecified)	none
O=C(O)/C=C/C(=O)N1CCN(S(=O)(=O)c2cc(C(F)(F)F)ccc2Cl)CC1	none
Cc1ccccc1NC(=O)CCCN1C(=O)C2CC=CCC2C1=O (stereo unspecified)	none
CC(C)[C@H](NC(=O)c1ccccc1)C(=O)OCC(=O)c1c(N)n(C)c(=O)n(C)c1=O	M1 antag 29.4
Cc1cc(NC(=O)COC(=O)C2CC(=O)N(c3ccc(C)c(Cl)c3)C2)no1 (stereo unspecified)	none
COc1ccc(N(C)S(=O)(=O)c2cccc(C(=O)NCC(c3ccco3)N3CCCC3)c2)cc1 (stereo unspecified)	none
COC(=O)c1ccc(OS(=O)(=O)c2ccc(NC(C)=O)cc2)cc1	CHO-K1 Ca antag 24.4
CCOc1ccccc1N(CC)C(=O)c1cc2c(s1)-c1ccccc1S(=O)(=O)C2	none
N#Cc1c(-c2cccs2)cc(-c2cccs2)[nH]c1=O	M1 PAM parental 39.9
CN(C)CCCNC(=O)OC1CC2CC1[C@H]1CCCCN1C2=O (stereo partly specified)	none (no result: CHRM1 agonist, M1 antag, CHRM1 PAM)
COc1ccc(-n2nc(C(=O)NCC(=O)N3CCN(c4ccccn4)CC3)c3ccccc3c2=O)cc1	none
Cc1nn(C)cc1CNC(=O)c1cc2n(n1)C(C(F)(F)F)CC(c1cccs1)N2 (stereo unspecified)	M1 antag 23.3
COc1ccccc1N1C(=O)C2C(C(=O)c3ccccc3)=NN(c3ccc(Br)cc3)C2C1=O (stereo unspecified)	CHO-K1 Ca antag 30.1, M1 ag parental 31.4
O=C1CC(C(=O)N2CCCc3ccccc32)CN1c1ccc(Cl)cc1 (stereo unspecified)	none
NC(=O)c1ccsc1NC(=O)COC(=O)Cc1cccc2ccccc12	CHO-K1 Ca antag 29, M1 antag 40
Cc1ccc(S(=O)(=O)n2c(=O)oc3ccccc32)cc1	none
COc1ccccc1C(CNC(=O)c1cccc(NS(=O)(=O)c2ccc(C)c(F)c2)c1)N(C)C (stereo unspecified)	M1 antag 85.0
COc1ccc(-n2nnnc2C(c2cc3ccccc3o2)N2CCN(C/C=C/c3ccccc3)CC2)cc1 (stereo unspecified)	M1 antag 58

Source: PubChem
